According to PubChem BioAssay AID504329 (Southern Research Specialized Biocontainment Screening …, 2011):
Where “and” joins values, the source holds several entries; their conditions need not be identical. Identical values can stand only once. Out of some 340,000 compounds screened, about 1,000 (0.29%) were called active. No stated cut-off is given here; in the data, inconclusive means inhibition above about 27% without an active follow-up result; inactive means below that. These entries were drawn from the full list. Measured potencies and affinities stand elsewhere.

Test: NS1A inhibition, H1N1 influenza, cell based functional assay (AID 504329)
Conditions: percent inhibition, at 12.5 µM, stronger effect = higher value
For `CC(C)(C)c1cc(C(=O)N2CCc3ccccc32)ccn1`, the inhibition was -21.7% (inactive). In the case of `CC(=O)Nc1sc(C)c(C)c1C(=O)OCC(=O)NC(C)c1ccccc1` (centres undefined), the inhibition is reported as -5.54% (inactive). In the case of `Cc1ccc(S(=O)(=O)Nc2nc3ccccc3nc2NCC2CCCO2)cc1C` (centres undefined), the inhibition is reported as -0.91% (inactive). With `O=C1CC(c2ccc(O)cc2)Oc2cc(O)ccc21` (centres undefined) the inhibition was -6.8% (inactive). With `O=C(COc1ccccc1)N[C@@H]1c2ccccc2CC[C@H]1OCc1ccccc1` the inhibition was -3.28% (inactive). For `COc1ccc(C(CCN2CCCCC2)c2c(OC)cc(OC)c3c(-c4ccccc4)cc(=O)oc23)cc1` (centres undefined), the inhibition was 3.17% (inactive). In the case of `COc1cc(OC)c2c(-c3ccccc3)cc(=O)oc2c1C(CCN1CCOCC1)c1ccc(N(C)C)cc1` (centres undefined), the inhibition is reported as 9.77% (inactive). In the case of `COc1ccc(C(CCN2CCCC(C)C2)c2c(OC)cc(OC)c3c(-c4ccccc4)cc(=O)oc23)cc1` (centres undefined), the inhibition is reported as 10.3% (inactive). For `CCN(CC)CCC(c1cc(OC)c(OC)c(OC)c1)c1c(OC)cc(OC)c2c(-c3ccccc3)cc(=O)oc12` (centres undefined), the inhibition was -1.61% (inactive). For `COc1cc(OC)c2c(-c3ccccc3)cc(=O)oc2c1C(CCN1CCCC(C)C1)c1ccc2c(c1)OCO2` (centres undefined), the inhibition was 17.6% (inactive). In the case of `CCN(CC)CCC(c1ccc2c(c1)OCO2)c1c(OC)cc(OC)c2c(-c3ccccc3)cc(=O)oc12` (centres undefined), the inhibition is reported as 15.2% (inactive). In the case of `O=C(NCCc1ccccn1)c1ccc(NS(=O)(=O)c2ccc(F)cc2)cc1`, the inhibition is reported as -1.36% (inactive). For `COc1cccc(OCC(=O)NNC(=O)c2ccc3ccccc3c2O)c1`, the inhibition was 3.46% (inactive). For `CS(=O)(=O)N1N=C(c2ccco2)CC1c1ccco1` (centres undefined), the inhibition was 0.65% (inactive). In the case of `CC(NC(=O)CN(c1cccc(C(F)(F)F)c1)S(=O)(=O)c1ccc(Cl)c([N+](=O)[O-])c1)c1ccccc1` (centres undefined), the inhibition is reported as -1.19% (inactive). With `N#Cc1ccc(C(=O)Nc2cccc3ccccc23)c(F)c1` the inhibition was 4.06% (inactive). In the case of `CN1C(N)=NC(=O)/C1=C/c1ccc(OC(F)(F)F)cc1`, the inhibition is reported as -2.53% (inactive). With `CCOC(=O)c1ccccc1NC(=O)CN(c1ccccc1OCC)S(C)(=O)=O` the inhibition was 0.08% (inactive). In the case of `Cc1ccc(NC(=O)C2CCN(S(=O)(=O)c3ccc(C(C)(C)C)cc3)CC2)cc1S(=O)(=O)N1CCOCC1`, the inhibition is reported as -3.38% (inactive). In the case of `CCCN(CCC)S(=O)(=O)c1ccc(NS(C)(=O)=O)cc1`, the inhibition is reported as -0.06% (inactive). For `Cc1ccc(Cl)cc1NC1=C/C(=N\S(=O)(=O)c2cccs2)c2ccccc2C1=O`, the inhibition was 17.4% (inactive) and 16.6% (inactive). For `Cc1ccccc1NC1=C/C(=N\S(=O)(=O)c2ccc(C(=O)O)cc2)c2ccccc2C1=O`, the inhibition was 4.65% (inactive). In the case of `COC(=O)c1cccc(NS(=O)(=O)c2cccs2)c1C`, the inhibition is reported as 1.41% (inactive). With `COC(=O)c1ccccc1NC(=O)c1cccs1` the inhibition was 11.6% (inactive). In the case of `COC(=O)c1cc(NS(=O)(=O)c2cccs2)cc(NS(=O)(=O)c2cccs2)c1`, the inhibition is reported as -13.7% (inactive). With `O=C(O)c1ccc(S(=O)(=O)/N=C2\C=C(Nc3ccccc3F)C(=O)c3ccccc32)cc1` the inhibition was 14.7% (inactive). With `COc1ccccc1S(=O)(=O)Cc1ccc(C(=O)N2CCN(c3ccc(C)cc3)C(C)C2)o1` (centres undefined) the inhibition was 9.7% (inactive). For `COC(=O)c1ccc2c(c1O)C(=O)c1ccccc1C2=O`, the inhibition was 4.41% (inactive). For `CC(C)COC(=O)c1ccccc1C(=O)OCC(C)C`, the inhibition was 2.41% (inactive). In the case of `CCN(CC)c1ccc(O)c(C=Nc2ccc(C)c(C)c2)c1`, the inhibition is reported as -19.5% (inactive). In the case of `COc1ccc2c(O)c(-c3c(C)cc(C)cc3C)c(=O)[nH]c2c1`, the inhibition is reported as 10.4% (inactive). With `COc1ccc(/C=C(/NC(=O)c2ccco2)C(=O)Nc2ccc(C(=O)O)cc2)cc1` the inhibition was -7.59% (inactive). With `O=C(O)c1ccc(N2CCc3ccccc32)c([N+](=O)[O-])c1` the inhibition was 4.7% (inactive). For `COC(CNC(=O)c1ccc(N2CCc3ccccc32)c([N+](=O)[O-])c1)OC`, the inhibition was 10.7% (inactive). In the case of `COCC(COS(N)(=O)=O)C(C)C` (centres undefined), the inhibition is reported as 9.46% (inactive). For `CCc1nc(N2CCN(C(=O)c3ccccc3)CC2)c2c3c(sc2n1)CCCC3`, the inhibition was 2.27% (inactive). For `Cc1c2ccccc2cc[n+]1CCCS(=O)(=O)[O-]`, the inhibition was 5.16% (inactive). In the case of `CCOc1ccc(C(=O)Nc2ncn[nH]2)cc1`, the inhibition is reported as -3.3% (inactive). For `COc1cc(NCc2ccccc2)c2ncn(C(C)C)c2c1`, the inhibition was 0.83% (inactive). For `CCC(CO)Oc1cc(NCc2ccccc2)c2ncn(C(C)C)c2c1` (centres undefined), the inhibition was 3.05% (inactive). In the case of `Cc1ccc2c(c1)c(N=Nc1cccc(C(=O)O)c1)c(O)n2C`, the inhibition is reported as -0.45% (inactive). With `CC(=O)Nc1nonc1NC(=O)COc1ccccc1` the inhibition was -0.08% (inactive). In the case of `CCC(C)[C@H](NC(=O)[C@@H]1Cc2c([nH]c3ccccc23)C2c3ccccc3C(=O)N21)C(=O)NCC1CCCO1` (some centres undefined), the inhibition is reported as 0.06% (inactive). For `C=CCOC(=O)C1=C(C)Nc2nc3ccccc3n2C1c1ccncc1` (centres undefined), the inhibition was -21.4% (inactive). With `Cc1ccc2cc(/C=N/NC(=O)CN3CCCCC3)c(Cl)nc2c1` the inhibition was 1.44% (inactive). With `Cc1cccc(/C=N/NC(=O)CN2CCCCCCC2)c1` the inhibition was 5.95% (inactive). In the case of `O=C(CN1CCOCC1)N/N=C/c1c(O)ccc2ccccc12`, the inhibition is reported as 14.4% (inactive). With `O=C(CN1CCCc2ccccc21)N/N=C/c1c(O)ccc2ccccc12` the inhibition was -3.7% (inactive). With `COc1cc2oc3ccccc3c2cc1N(CC(=O)N(C)C)S(=O)(=O)c1ccc(C)cc1` the inhibition was 1.98% (inactive). With `CCCCc1nnc(NC(=O)c2ccc(OCc3c(C)noc3C)cc2)s1` the inhibition was 3.77% (inactive). With `CCOC(=O)N1CCN(C(=O)c2ccc3c(Cl)c4c(nc3c2)CCCC4)CC1` the inhibition was -2.68% (inactive). For `CSCC[C@H](NC(=O)OC(C)(C)C)C(=O)N1CCC(C(=O)N[C@@H](C)C(=O)NC(C)c2ccccc2)CC1` (some centres undefined), the inhibition was 4.49% (inactive). In the case of `CCc1ccc(CN(C)C(=O)c2ccc3c(=O)n4c(nc3c2)CCC4)cc1`, the inhibition is reported as -7.99% (inactive). In the case of `COc1cccc2c1C(=O)c1c(O)c3c(c(O)c1C2=O)C[C@](O)(C(C)=O)C[C@H]3O[C@@H]1C[C@@H](N)[C@@H](O)[C@@H](C)O1`, the inhibition is reported as 24.5% (inactive). With `CCCCC(=O)OCC(=O)C1(O)Cc2c(O)c3c(c(O)c2C(OC2CC(NC(=O)C(F)(F)F)C(O)C(C)O2)C1)C(=O)c1c(OC)cccc1C3=O` (centres undefined) the inhibition was 14.4% (inactive). With `COc1cccc2c1C(=O)c1c(O)c3c(c(O)c1C2=O)C[C@@](O)(C(=O)CO)C[C@@H]3OC1CC(N)C(O)C(C)O1` (some centres undefined) the inhibition was 15% (inactive). With `COc1cccc2c1C(=O)c1c(O)c3c(c(O)c1C2=O)CC(O)(C(C)=O)CC3OC1CC(N(C)C)C(O)C(C)O1` (centres undefined) the inhibition was 19.1% (inactive). In the case of `COc1cccc2c1C(=O)c1c(O)c3c(c(O)c1C2=O)CC(O)(C(C)=O)CC3OC1CC(O)C(O)C(C)O1` (centres undefined), the inhibition is reported as 20.6% (inactive). With `COc1cccc2c1C(=O)c1c(O)c3c(c(O)c1C2=O)CC(O)(C(=O)CO)CC3OC1CC(N(C)C)C(O)C(C)O1` (centres undefined) the inhibition was 18.7% (inactive). With `C/C(=N\NC(=O)c1ccc(Cl)c(Cl)c1)c1cccc(NC(=O)C(C)C)c1` the inhibition was -0.88% (inactive). For `COc1cccc2c1C(=O)c1c(O)c3c(c(O)c1C2=O)C[C@@](O)(C(=O)CO)C[C@@H]3O[C@H]1C[C@H](N)[C@H](O)[C@H](C)O1`, the inhibition was 20.3% (inactive). With `COC(=O)CC1=C(C(=O)OC)C(c2ccc3c(c2)OCO3)C(C#N)=C(N)O1` (centres undefined) the inhibition was -5.88% (inactive). In the case of `Cc1cc(C)c(NC(=O)c2ccc(CN3CCc4ccccc4C3)cc2)c(C)c1`, the inhibition is reported as 12.4% (inactive). In the case of `COc1ccccc1/C=C/C=C1\Oc2c(ccc(O)c2CN2CCN(CCO)CC2)C1=O`, the inhibition is reported as 6.54% (inactive). For `CC(C)n1cc(C#N)c(N)n1`, the inhibition was -24.1% (inactive). In the case of `Cc1ccc2c(CN3CCCCC3C)cc(=O)oc2c1C` (centres undefined), the inhibition is reported as -6.02% (inactive). For `O=C(COC(=O)c1cccc(O)c1)Nc1ccc(Cl)cc1C(=O)c1ccccc1`, the inhibition was -7.75% (inactive). For `CSC1=NCCN1C(=O)c1c(-c2c(F)cccc2Cl)noc1C`, the inhibition was -23.1% (inactive). With `Cc1ccc(C2C(N)C(=O)N2c2ccc(C)cc2)cc1` (centres undefined) the inhibition was -20.6% (inactive). In the case of `Cc1ccc(NC(=O)CN(C)C(=O)Cc2ccc(Cl)c(Cl)c2)cc1`, the inhibition is reported as 9.85% (inactive). In the case of `Cc1ccc(S(=O)(=O)NNC(=O)c2cnn(-c3ccc(Cl)cc3)c2C(F)(F)F)cc1`, the inhibition is reported as -16.4% (inactive). In the case of `Cc1cccc(C)c1NC(=O)CN(C)C(=O)c1cccc(S(=O)(=O)N2CCN(c3ccccc3)CC2)c1`, the inhibition is reported as 1.58% (inactive). In the case of `NC1=NC(=O)/C(=C/C=C/c2cccs2)S1`, the inhibition is reported as -14.1% (inactive). For `COc1ccc(/C=C/C=C2\N=C(SC)SC2=O)cc1`, the inhibition was 18% (inactive). In the case of `CC(C)CCNC(=O)CCc1nnc2n(CCCOC(C)C)c(=O)c3ccccc3n12`, the inhibition is reported as -5.28% (inactive). In the case of `Cc1ccc(SCCN)cc1C`, the inhibition is reported as 8.4% (inactive). In the case of `O=C1CC(c2ccccc2)CN1` (centres undefined), the inhibition is reported as -20.7% (inactive). With `COc1cc(CNC2CCC(C)C2)cc(OC)c1` (centres undefined) the inhibition was 4.05% (inactive). For `Cc1ccc(NC2=CC(=O)C(=O)c3ccccc32)cc1`, the inhibition was 2.25% (inactive). With `Cc1ccc(SC2=C(Sc3ccc(C)cc3)C(=O)c3ccccc3C2=O)cc1` the inhibition was 4.19% (inactive). In the case of `NC(=O)CC(NC(=O)Cc1cccc2ccccc12)c1ccc(N2CCc3ccccc3C2)c([N+](=O)[O-])c1` (centres undefined), the inhibition is reported as 14.5% (inactive). For `CC1(C)Oc2ccc(NC(=O)c3ccco3)cc2O1`, the inhibition was -10.6% (inactive). With `CC1N(C)c2cc(NC(=O)c3ccco3)c(P(=O)(Nc3ccc([N+](=O)[O-])cc3)N3CCOCC3)cc2C1(C)C` (centres undefined) the inhibition was 10.5% (inactive). In the case of `Cc1ccc(C2(C)NC(=O)N(CC(=O)N3CCN(C(=O)c4cccs4)CC3)C2=O)cc1` (centres undefined), the inhibition is reported as -14.4% (inactive).
